Measurements published in the supplement of paper PMC12645437, “Orthogonal IMiD-Degron Pairs Induce Selective Protein Degradation in Cells” (ACS Chemical Biology, 2025).
Over roughly 8,300 sequences, “log2 fold change of degron read counts, EGFP-low vs EGFP+ sorted cells (limma voom), compound-induced degradation” has its median near -1.1; the highest 2% begin near 3.2. The full list was thinned out, with the highest values kept by preference.

T1: CRBN, Q96SW2
T1 chain: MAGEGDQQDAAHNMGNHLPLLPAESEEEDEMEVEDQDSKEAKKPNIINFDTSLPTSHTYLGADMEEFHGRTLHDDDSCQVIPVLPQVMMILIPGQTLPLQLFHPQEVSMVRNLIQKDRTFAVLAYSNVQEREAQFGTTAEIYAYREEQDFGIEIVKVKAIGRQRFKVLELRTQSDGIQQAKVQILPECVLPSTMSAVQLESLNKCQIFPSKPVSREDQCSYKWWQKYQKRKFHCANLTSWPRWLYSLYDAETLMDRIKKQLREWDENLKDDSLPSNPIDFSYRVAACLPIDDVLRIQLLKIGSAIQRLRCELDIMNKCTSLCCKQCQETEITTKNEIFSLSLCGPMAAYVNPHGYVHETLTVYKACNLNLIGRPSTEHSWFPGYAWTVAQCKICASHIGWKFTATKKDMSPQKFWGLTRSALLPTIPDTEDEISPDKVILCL


Molecular target: T1, CRBN, Q96SW2
Assay: log2 fold change of degron read counts, EGFP-low vs EGFP+ sorted cells (limma voom), compound-induced degradation; higher = more compound-induced degradation of the degron-EGFP fusion; degrons are variants of IKZF1/3 zinc finger 2; compound dose not given here
Settings: Jurkat, 18 h
[1] = compound: compound 19 (5-tert-butyl-thalidomide)
[2] = compound: compound 22 (5-morpholino-thalidomide)
[3] = compound: compound 33 (diphenyl IMiD analogue)
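Note: pooled lentiviral library of zinc finger degron-EGFP fusions in mCherry-positive Jurkat cells, FACS-sorted after compound exposure, with degron abundance counted by next-generation sequencing.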

Sequence	log2 fold change of degron read counts [1]	log2 fold change of degron read counts [2]	log2 fold change of degron read counts [3]	log2 fold change of degron read counts (compound: thalidomide)
FQCEICGAMFTQKGNLLRHIKL [46F_47Q_49E_50I_52G_53A_54M_55F_67L_, Q9UKT9]	-0.0508	2.24	2.45	3.57
FNCEICGAMFTQKGNLLRHIKL [46F_47N_49E_50I_52G_53A_54M_55F_67L_, Q9UKT9]	1.65	-0.456	-0.467	-0.552
FACEICGAMFTQKGNLLRHIKL [46F_47A_49E_50I_52G_53A_54M_55F_67L_, Q9UKT9]	3.3	1.74	0.378	-0.0211
FECEICGAMFTQKGNLLRHIKL [46F_47E_49E_50I_52G_53A_54M_55F_67L_, Q9UKT9]	-0.963	-1.94	0.392	1.16
FCCEICGAMFTQKGNLLRHIKL [46F_47C_49E_50I_52G_53A_54M_55F_67L_, Q9UKT9]	2.28	1.35	2.11	1.39
FWCEICGAMFTQKGNLLRHIKL [46F_47W_49E_50I_52G_53A_54M_55F_67L_, Q9UKT9]	3.33	3.63	2.34	0.517
FMCEICGAMFTQKGNLLRHIKL [46F_47M_49E_50I_52G_53A_54M_55F_67L_, Q9UKT9]	-0.964	-0.957	1.9	0.514
FDCEICGAMFTQKGNLLRHIKL [46F_47D_49E_50I_52G_53A_54M_55F_67L_, Q9UKT9]	0.132	-1.04	-0.408	0.217
FHCEICGAMFTQKGNLLRHIKL [46F_47H_49E_50I_52G_53A_54M_55F_67L_, Q9UKT9]	2.38	1.87	1.06	-0.251
FLCEICGAMFTQKGNLLRHIKL [46F_47L_49E_50I_52G_53A_54M_55F_67L_, Q9UKT9]	-0.288	-1.63	0.563	0.887
FGCEICGAMFTQKGNLLRHIKL [46F_47G_49E_50I_52G_53A_54M_55F_67L_, Q9UKT9]	3	2.34	1.39	0.523
FFCEICGAMFTQKGNLLRHIKL [46F_47F_49E_50I_52G_53A_54M_55F_67L_, Q9UKT9]	3.34	3.12	1.91	0.537
LDCNQCGFQCTQKGNLLRHIKL [46L_47D_49N_50Q_52G_53F_54Q_55C_67L_, Q9UKT9]	-2.46	-2.61	-2.96	-1.93
FICPVCGATFTQKGNLLRHIKL [46F_47I_49P_50V_52G_53A_54T_55F_67L_, Q9UKT9]	-1.38	1.38	1.48	1.83
FKCEICGHHFTQKGNLLRHIKL [46F_47K_49E_50I_52G_53H_54H_55F_67L_, Q9UKT9]	-3.82	-3.97	-3.56	-3.72
FNCNQCGRPFTQKGNLLRHIKL [46F_47N_49N_50Q_52G_53R_54P_55F_67L_, Q9UKT9]	-1.93	-2	-2.66	-2.05
FVCPQCGAMFTQKGNLLRHIKL [46F_47V_49P_50Q_52G_53A_54M_55F_67L_, Q9UKT9]	-2.14	-0.591	0.3	-0.862
FECPQCGAFFTQKGNLLRHIKL [46F_47E_49P_50Q_52G_53A_54F_55F_67L_, Q9UKT9]	-2.8	-3.69	-1.82	-1.91
FECDQCGAAFTQKGNLLRHIKL [46F_47E_49D_50Q_52G_53A_54A_55F_67L_, Q9UKT9]	-1.3	-3.38	-1.76	-1.6

Sequence	log2 fold change of degron read counts [1]	log2 fold change of degron read counts [2]	log2 fold change of degron read counts [3]	log2 fold change of degron read counts (compound: thalidomide)
FTCEQCGACFTQKGNLLRHIKL [46F_47T_49E_50Q_52G_53A_54C_55F_67L_, Q9UKT9]	-1.75	-1.02	0.816	0.182
FWCPQCGAVFTQKGNLLRHIKL [46F_47W_49P_50Q_52G_53A_54V_55F_67L_, Q9UKT9]	-0.18	1.02	0.693	-0.596
FICEICGAMFTQKGNLLRHIKL [46F_47I_49E_50I_52G_53A_54M_55F_67L_, Q9UKT9]	-0.357	1.35	2.3	2.13
FTCEICGAMFTQKGNLLRHIKL [46F_47T_49E_50I_52G_53A_54M_55F_67L_, Q9UKT9]	0.136	0.966	1.62	1.82
FYCEICGAMFTQKGNLLRHIKL [46F_47Y_49E_50I_52G_53A_54M_55F_67L_, Q9UKT9]	3.62	3.42	2.55	0.91
FACPQCGAAFTQKGNLLRHIKL [46F_47A_49P_50Q_52G_53A_54A_55F_67L_, Q9UKT9]	1.65	-0.791	0.0272	-1.04
FRCEVCGAGFTQKGNLLRHIKL [46F_47R_49E_50V_52G_53A_54G_55F_67L_, Q9UKT9]	2.66	2.02	2.33	1.57
FFCEVCGAGFTQKGNLLRHIKL [46F_47F_49E_50V_52G_53A_54G_55F_67L_, Q9UKT9]	3.65	2.72	1.51	0.512
FGCEVCGAGFTQKGNLLRHIKL [46F_47G_49E_50V_52G_53A_54G_55F_67L_, Q9UKT9]	1.93	-0.105	0.538	-0.636
FQCEVCGAGFTQKGNLLRHIKL [46F_47Q_49E_50V_52G_53A_54G_55F_67L_, Q9UKT9]	2.45	1.65	1.38	3.21
FDCEVCGAGFTQKGNLLRHIKL [46F_47D_49E_50V_52G_53A_54G_55F_67L_, Q9UKT9]	1.18	-1.45	-1.35	-0.721
FICEVCGAGFTQKGNLLRHIKL [46F_47I_49E_50V_52G_53A_54G_55F_67L_, Q9UKT9]	-0.137	2.66	2.12	2.56
FACEVCGAGFTQKGNLLRHIKL [46F_47A_49E_50V_52G_53A_54G_55F_67L_, Q9UKT9]	3.4	1.13	-0.271	0.383
FECEVCGAGFTQKGNLLRHIKL [46F_47E_49E_50V_52G_53A_54G_55F_67L_, Q9UKT9]	1.72	-1.52	0.852	1.21
FHCEVCGAGFTQKGNLLRHIKL [46F_47H_49E_50V_52G_53A_54G_55F_67L_, Q9UKT9]	3.18	1.07	2.01	-0.276
FLCEVCGAGFTQKGNLLRHIKL [46F_47L_49E_50V_52G_53A_54G_55F_67L_, Q9UKT9]	2.28	-0.0355	1.42	1.08
FYCEVCGAGFTQKGNLLRHIKL [46F_47Y_49E_50V_52G_53A_54G_55F_67L_, Q9UKT9]	3.31	3.22	2.6	0.445
FCCEVCGAGFTQKGNLLRHIKL [46F_47C_49E_50V_52G_53A_54G_55F_67L_, Q9UKT9]	3.35	1.74	1.47	1.17
